The results in this text go back to PubChem BioAssay (Tox21).

Records with an inconclusive call do not appear. Activity calls are given as the source filed them. Unless noted, calls come from the whole dose curve; as a rule, active = well fitted curve in the direction sought with a large enough effect in the repeat runs; inconclusive = weak or mixed curves; inactive = no such curve, though single readings can be large; an effect the other way counts as inactive or inconclusive.

Assay [1] is described as follows: qHTS assay to identify small molecule that activate the aryl hydrocarbon receptor (AhR) signaling pathway - cell viability counter screen (AID 743086). Note: nearly all actives have a fitted effect of over 45% in size. Note: potency is the fitted concentration of half-maximal effect. The essentials:
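HepG2-AhR-luc (HG2L7.5c1) cells, 4000/well, were preincubated 5 h at 37C, exposed to compound in qHTS format for 24 hr at 37C, then given CellTiter-Fluor for 30 min; viability was read as fluorescence in the reporter wells.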
On the technique in general: In qHTS, concentration-response curves come from the screen itself.

Assay [2] has as its target Peroxisome proliferator-activated receptor gamma (Homo sapiens) (UniProt P37231). In words: qHTS assay to identify small molecule antagonists of the peroxisome proliferator-activated receptor gamma (PPARg) signaling pathway (AID 743191; calls by dose curve; note: series mostly up to about 63 µM; nearly all actives have a fitted effect of over 30% in size). The essentials:
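GeneBLAzer PPARg UAS-bla HEK293H cells carrying a UAS-driven beta-lactamase reporter were plated at 3000 cells/well, preincubated 5 h at 37C, then given compound for 17 h at 37C; LiveBLAzer B/G FRET substrate was read after 1 h at room temperature.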

Assay [3] in a line: qHTS assay to identify small molecule antagonists of the peroxisome proliferator-activated receptor gamma (PPARg) signaling pathway - cell viability counter screen (AID 743194). Note: nearly all actives have a fitted effect of over 55% in size. A digest of the protocol:
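PPARg-UAS-bla HEK293H cells were plated, rested 5 h at 37 C, then treated with compounds plus rosiglitazone (50 nM final) for 17 h at 37 C; viability was then read by CellTiter-Glo luminescence after 30 min at room temperature.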

Assay [4] in a line: qHTS assay for small molecule agonists of the antioxidant response element (ARE) signaling pathway - cell viability counter screen (AID 743203; calls by dose curve; note: nearly all actives have a fitted effect of over 55% in size). A digest of the protocol:
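Luminescence read-out (CellTiter-Glo, 30 min at room temperature) measured cell viability in the same wells as the ARE beta-lactamase reporter. HepG2 ARE-bla cells were treated with compounds for 16 hrs at 37C/5% CO2.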

Assay [5] is described as follows: qHTS assay for small molecule activators of the heat shock response signaling pathway (AID 743210; active = well fitted activation curve with a large enough effect in the signal ratio in the repeat runs, with a control signal flat, not every such curve was filed as active; the % refers to the signal ratio; note: series mostly up to about 63 µM). A digest of the protocol:
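Heat shock element–beta-lactamase HeLa reporter cells; qHTS with compounds for 5 h at 37 C; detection by FRET substrate fluorescence after 2.5 h at RT.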

A short description of assay [6]: qHTS assay to identify small molecule agonists of the peroxisome proliferator-activated receptor delta (PPARd) signaling pathway - cell viability counter screen (AID 743211). Note: nearly all actives have a fitted effect of over 55% in size. A digest of the protocol: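 Viability of GeneBLAzer PPARd UAS-bla HEK293H cells was assessed after 17 h compound incubation at 37C, using CellTiter-Glo reagent added after the reporter read and luminescence recorded 30 min later.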

For assay [7], the target named is Peroxisome proliferator-activated receptor delta (Homo sapiens) (UniProt Q03181). In words: qHTS assay to identify small molecule agonists of the peroxisome proliferator-activated receptor delta (PPARd) signaling pathway (AID 743212; calls by dose curve). A digest of the protocol:
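Beta-lactamase reporter read by fluorescence (LiveBLAzer B/G FRET, 2 h, room temperature). Test agents, in DMSO, incubated at 37 C with PPARd-bla HEK293H cells.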

Assay [8] is described as follows: qHTS assay to identify small molecule antagonists of the peroxisome proliferator-activated receptor delta (PPARd) signaling pathway - cell viability counter screen (AID 743213). Note: nearly all actives have a fitted effect of over 50% in size. Note: potency is the fitted concentration of half-maximal effect. The essentials: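 Agonist-stimulated (L165041, 300 nM final) HEK293H PPARd UAS-bla cells are exposed to compounds for 17 h at 37 C, and ATP-based luminescence (CellTiter-Glo) from the same wells reports cytotoxicity.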

A short description of assay [9]: qHTS assay to identify small molecule agonists of the farnesoid-X-receptor (FXR) signaling pathway - cell viability counter screen (AID 743218). Note: nearly all actives have a fitted effect of over 45% in size. A digest of the protocol: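 Luminescence from CellTiter-Glo, read after 30 min at RT, reports viability of GeneBLAzer FXR-UAS-bla HEK 293T cells treated 16 h with compounds in the wells used for the beta-lactamase reporter.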

In assay [10] the target is Vitamin D3 receptor (Homo sapiens) (UniProt P11473). In words: qHTS assay to identify small molecule agonists of the vitamin D receptor (VDR) signaling pathway (AID 743222; calls by dose curve). The essentials: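 Beta-lactamase reporter readout (LiveBLAzer B/G FRET, 2 h RT) in VDR-bla cells after 16 h compound treatment at 37C, 5% CO2; cells pre-incubated 4 h before pin transfer of DMSO solutions.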

Assay [11] has the same target. In words: qHTS assay to identify small molecule antagonists of the vitamin D receptor (VDR) signaling pathway (AID 743223; active = well fitted inhibition curve with a large enough effect in the signal ratio in the repeat runs, not every such curve was filed as active; the % refers to the signal ratio). A digest of the protocol: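 Fluorescence from LiveBLAzer B/G FRET substrate, read after 2 h at room temperature, reflects beta-lactamase reporter activity in VDR-bla cells treated 16 h at 37C with compounds and agonist 1alpha,25-dihydroxyvitamin D3 (3 nM final).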

Assay [12] in a line: qHTS assay to identify small molecule agonists of the vitamin D receptor (VDR) signaling pathway - cell viability counter screen (AID 743224). Note: nearly all actives have a fitted effect of over 50% in size. Note: potency is the fitted concentration of half-maximal effect. A digest of the protocol:
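Cytotoxicity counter screen: VDR-bla cells, 16 h compound exposure at 37C, 5% CO2; CellTiter-Glo luminescence, 30 min RT, same wells as bla read.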

Assay [13] is described as follows: qHTS assay for small molecule activators of the heat shock response signaling pathway - cell viability counter screen (AID 743209). Note: nearly all actives have a fitted effect of over 50% in size. The essentials:
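HSE-bla HeLa; 1500 cells/well; overnight 37 C, 5% CO2; compound 5 h 37 C; LiveBLAzer B/G substrate 2.5 h RT; CellTiter-Glo 30 min RT; luminescence.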

Assay [14] is described as follows: qHTS assay to identify small molecule antagonists of the farnesoid-X-receptor (FXR) signaling pathway - cell viability counter screen (AID 743221; active = well fitted cell-killing curve with a large enough effect in the repeat runs, not every such curve was filed as active; note: nearly all actives have a fitted effect of over 50% in size; note: potency is the fitted concentration of half-maximal effect). The essentials: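 Quantitative HTS of the Tox21 10K library run in parallel with the beta-lactamase reporter read. HEK 293T cells carrying a UAS-driven bla reporter got compound and 50 uM CDCA (final) for 16 h; ATP-based luminescence followed.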

Assay [15] deals with Bile acid receptor (Homo sapiens) (UniProt Q96RI1). In words: qHTS assay to identify small molecule agonists of the farnesoid-X-receptor (FXR) signaling pathway (AID 743220; active = well fitted activation curve with a large enough effect in the signal ratio in the repeat runs, not every such curve was filed as active; the % refers to the signal ratio). The essentials:
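FXR-UAS-bla HEK 293T cells carrying a UAS-driven beta-lactamase reporter were plated for 5 h at 37C/5% CO2, then exposed to DMSO-dissolved Tox21 10K compounds for 16 h at 37C. A LiveBLAzer B/G FRET substrate was loaded for 2 h at room temperature before fluorescence reading.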

Assay [16] addresses Peroxisome proliferator-activated receptor delta (Homo sapiens) (UniProt Q03181). The assay can be described thus: qHTS assay to identify small molecule antagonists of the peroxisome proliferator-activated receptor delta (PPARd) signaling pathway (AID 743215; active = well fitted inhibition curve with a large enough effect in the signal ratio in the repeat runs, not every such curve was filed as active; the % refers to the signal ratio; note: series mostly up to about 62 µM). A digest of the protocol:
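HEK293H GeneBLAzer PPARd UAS-bla reporter cells; cpd + L165041 300 nM final, 17 h 37 C; LiveBLAzer B/G FRET substrate 2 h RT; fluorescence intensity read-out. Antagonist mode.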

Assay [17] addresses Bile acid receptor (Homo sapiens) (UniProt Q96RI1). In words: qHTS assay to identify small molecule antagonists of the farnesoid-X-receptor (FXR) signaling pathway (AID 743217; active = well fitted inhibition curve with a large enough effect in the signal ratio in the repeat runs, not every such curve was filed as active; the % refers to the signal ratio). The essentials:
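Read-out: beta-lactamase FRET fluorescence (LiveBLAzer B/G substrate, 2 h, room temperature) in GeneBLAzer FXR-UAS-bla HEK 293T cells. Compounds were co-dosed with 50 uM chenodeoxycholic acid (final) and incubated 16 h at 37 °C.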

Assay [18] in a line: qHTS assay for small molecule agonists of the antioxidant response element (ARE) signaling pathway (AID 743202; active = well fitted activation curve with a large enough effect in the signal ratio in the repeat runs, not every such curve was filed as active; the % refers to the signal ratio). The essentials:
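Following a 16 h, 37 C exposure of reporter HepG2 cells (ARE-driven beta-lactamase, 2,000 cells/well) to compounds, FRET substrate was applied for 2 h at room temperature and fluorescence intensity recorded.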

Bile acid receptor (Homo sapiens), sequence (Q96RI1 whole entry, looked up): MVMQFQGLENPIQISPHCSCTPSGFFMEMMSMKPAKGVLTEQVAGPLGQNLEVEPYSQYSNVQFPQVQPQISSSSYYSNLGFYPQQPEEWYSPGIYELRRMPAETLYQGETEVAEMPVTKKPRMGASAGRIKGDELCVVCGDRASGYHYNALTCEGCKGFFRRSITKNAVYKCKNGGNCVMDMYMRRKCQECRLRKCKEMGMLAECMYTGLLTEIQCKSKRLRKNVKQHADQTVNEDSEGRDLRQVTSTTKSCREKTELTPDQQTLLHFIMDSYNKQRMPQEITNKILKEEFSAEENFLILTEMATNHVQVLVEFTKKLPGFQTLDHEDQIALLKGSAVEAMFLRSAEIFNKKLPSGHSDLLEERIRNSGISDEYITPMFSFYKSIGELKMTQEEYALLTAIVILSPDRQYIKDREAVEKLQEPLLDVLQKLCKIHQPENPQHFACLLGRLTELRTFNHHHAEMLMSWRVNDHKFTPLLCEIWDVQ
Vitamin D3 receptor (Homo sapiens), sequence (P11473 whole entry, looked up): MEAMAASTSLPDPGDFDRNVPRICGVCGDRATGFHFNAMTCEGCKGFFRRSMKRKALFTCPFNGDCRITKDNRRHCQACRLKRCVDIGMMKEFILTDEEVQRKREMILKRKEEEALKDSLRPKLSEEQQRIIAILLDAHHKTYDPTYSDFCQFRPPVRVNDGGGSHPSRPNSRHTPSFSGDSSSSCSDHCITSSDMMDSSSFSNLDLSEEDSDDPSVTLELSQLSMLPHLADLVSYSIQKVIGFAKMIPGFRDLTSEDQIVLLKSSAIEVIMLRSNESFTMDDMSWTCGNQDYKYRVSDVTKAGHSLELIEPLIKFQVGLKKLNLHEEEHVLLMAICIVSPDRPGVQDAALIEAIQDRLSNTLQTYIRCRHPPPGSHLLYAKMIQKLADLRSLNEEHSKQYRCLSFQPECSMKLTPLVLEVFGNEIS
Peroxisome proliferator-activated receptor delta (Homo sapiens), sequence (Q03181 whole entry, looked up): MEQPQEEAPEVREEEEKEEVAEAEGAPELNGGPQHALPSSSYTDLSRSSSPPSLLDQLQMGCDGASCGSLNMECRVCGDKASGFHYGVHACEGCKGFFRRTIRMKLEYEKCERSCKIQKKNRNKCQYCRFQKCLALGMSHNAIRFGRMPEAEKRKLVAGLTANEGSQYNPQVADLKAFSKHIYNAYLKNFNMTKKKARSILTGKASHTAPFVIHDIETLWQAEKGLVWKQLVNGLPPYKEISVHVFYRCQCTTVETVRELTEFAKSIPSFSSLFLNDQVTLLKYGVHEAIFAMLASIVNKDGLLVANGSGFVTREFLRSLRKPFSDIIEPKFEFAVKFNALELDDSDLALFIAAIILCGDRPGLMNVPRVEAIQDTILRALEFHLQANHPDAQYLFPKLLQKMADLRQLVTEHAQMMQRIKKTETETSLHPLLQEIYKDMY
Peroxisome proliferator-activated receptor gamma (Homo sapiens), sequence (P37231 whole entry, looked up): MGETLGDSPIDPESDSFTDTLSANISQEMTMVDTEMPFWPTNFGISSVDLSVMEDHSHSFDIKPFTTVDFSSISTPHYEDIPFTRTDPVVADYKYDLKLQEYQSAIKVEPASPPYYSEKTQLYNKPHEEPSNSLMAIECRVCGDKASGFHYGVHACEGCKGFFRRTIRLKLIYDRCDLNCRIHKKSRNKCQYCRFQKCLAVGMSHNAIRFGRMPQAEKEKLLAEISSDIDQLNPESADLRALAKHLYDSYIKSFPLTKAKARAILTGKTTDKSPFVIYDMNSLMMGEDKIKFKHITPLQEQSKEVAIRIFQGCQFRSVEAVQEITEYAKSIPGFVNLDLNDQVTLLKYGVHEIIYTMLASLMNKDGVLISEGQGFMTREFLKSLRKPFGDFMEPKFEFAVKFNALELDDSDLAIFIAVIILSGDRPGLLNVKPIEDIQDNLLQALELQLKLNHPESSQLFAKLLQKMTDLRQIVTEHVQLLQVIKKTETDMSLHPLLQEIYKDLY

`CCC1NC(=O)c2cc(S(N)(=O)=O)c(Cl)cc2N1` (stereo not given): the Potency entry in assay [1], in assay [2], in assay [3], in assay [4], in assay [5] and in assay [6] was “inactive” in each case. For the same compound, the Potency entry in assay [7], in assay [8], in assay [9], in assay [10], in [11] and in assay [12] was “inactive” throughout.

With `O=C(O)c1cccc(-c2noc(-c3ccccc3F)n2)c1`, the Potency entry in assay [1], in [13], in assay [5], in [8], in assay [10] and in [12] was “inactive” each time. Besides, in assay [14], the Potency is 11.9 µM (active).

In the case of `c1cc(N(CC2CO2)CC2CO2)ccc1Cc1ccc(N(CC2CO2)CC2CO2)cc1` (stereo not given), in assay [1], the Potency is 54.5 µM (active). Moreover, the Potency entry in assay [13], in assay [6], in assay [8], in [9] and in assay [14] was “inactive” in each case.

As for `C[C@]1(Cn2ccnn2)[C@H](C(=O)O)N2C(=O)C[C@H]2S1(=O)=O`, the Potency result in assay [1], in [3], in [4], in assay [13], in [5] and in assay [6] was “inactive” in each case. Moreover, the Potency result in [8], in assay [9], in assay [15], in assay [10] and in [12] was “inactive” each time.

For `CN(C(=O)CN(CCO)CC(=O)N(C)C(C)(C)Cc1ccccc1)C(C)(C)Cc1ccccc1`, the Potency result in assay [1], in [3], in assay [4], in [13], in [7] and in [8] was “inactive” throughout. Moreover, the Potency entry in assay [16], in assay [17], in assay [15], in assay [14], in [11] and in assay [12] was “inactive” throughout.

On to `CCCCN(CCN(CCCC)C(=O)N1CCOCC1)C(=O)N1CCOCC1`, for which the Potency result in assay [3], in assay [18], in assay [4], in [9], in [14] and in assay [11] was “inactive” each time. Also, the Potency in assay [12] is 33.5 µM (active).

Regarding `O=C1Cc2cc(Cl)ccc2N1`, the Potency entry in assay [2], in assay [3], in [4], in [13], in assay [5] and in assay [6] was “inactive” in each case. The Potency entry in assay [7], in assay [8], in assay [16], in [9], in assay [14] and in [10] was “inactive” each time. Besides, the Potency entry in assay [11] and in assay [12] was “inactive” in each case.

As for `CC(=O)OCC(=O)NCCCOc1cccc(CN2CCCCC2)c1`, the Potency result in assay [1], in assay [3], in assay [18], in [4], in [5] and in assay [6] was “inactive” throughout. The Potency entry in [7], in assay [17], in assay [9], in [15], in [14] and in assay [10] was “inactive” each time. The Potency entry in assay [11] and in assay [12] was “inactive” throughout.

Regarding `Brc1cc(Br)c(Oc2cc(Br)c(Br)cc2Br)cc1Br`, the Potency entry in [3], in assay [18], in assay [4], in assay [9] and in assay [14] was “inactive” in each case. The Potency in assay [8] and in assay [12] was 23.9 µM (active) in each case.

As to `CC(C)(C)CC(=O)OCC(=O)[C@@]1(O)CC[C@H]2[C@@H]3CCC4=CC(=O)C=C[C@]4(C)[C@H]3[C@@H](O)C[C@@]21C`, the Potency entry in assay [3], in [18], in assay [4], in assay [13], in assay [6] and in [8] was “inactive” in each case. Besides, the Potency entry in assay [9], in assay [14], in assay [10] and in assay [12] was “inactive” throughout.
